The record followed here is PubChem BioAssay (NCATS).

Several values for one entry are separate records, joined by “and”; a condition that tells them apart may be missing. Equal values may be shown once. Inconclusive results are not listed. Activity calls are given as the source filed them. Unless noted, the call rests on the fitted dose curve.

Experiment [1] in a line: qHTS for Inhibitors of the Functional Ribonucleoprotein Complex (vRNP) of Lassa (LASV) Arenavirus: LASV Primary Screen - GLuc reporter signal (AID 1347082; calls by dose curve; tested in HEK293 reporter line; further: nearly all actives have a fitted effect of over 60% in size; further: potency means the concentration at half of the fitted maximal effect; on activity change, negative = inhibition: on the % scale 0 is the no-effect control and ±100 the full control effect). A general note: qHTS replaces the single test concentration by a dilution series.
Experiment [2] in a line: qHTS for Inhibitors of the Functional Ribonucleoprotein Complex (vRNP) of Lassa (LASV) Arenavirus: Viability assay - alamar blue signal for LASV Primary Screen (AID 1347083; calls by dose curve; tested in HEK293 reporter line; further: nearly all actives have a fitted effect of over 80% in size; further: potency means the concentration at half of the fitted maximal effect; on activity change, negative = reduced viability: on the % scale 0 is the no-effect control and ±100 the full control effect).
The nature of experiment [3]: qHTS for Inhibitors of the Functional Ribonucleoprotein Complex (vRNP) of Lymphocytic Choriomeningitis Arenaviruses (LCMV): Viability assay - alamar blue signal for LCMV Primary Screen (AID 1347085; calls by dose curve; tested in HEK293 reporter line; further: nearly all actives have a fitted effect of over 80% in size; further: potency means the concentration at half of the fitted maximal effect; on activity change, negative = lower viability: on the % scale 0 is the no-effect control and ±100 the full control effect).
Experiment [4] has as its target Nucleoprotein (Lymphocytic choriomeningitis virus (strain Armstrong)) (UniProt P09992). Kind of experiment: qHTS for Inhibitors of the Functional Ribonucleoprotein Complex (vRNP) of Lymphocytic Choriomeningitis Arenaviruses (LCMV): LCMV Primary Screen - GLuc reporter signal (AID 1347086). Further: nearly all actives have a fitted effect of over 70% in size. Further: potency means the concentration at half of the fitted maximal effect.
Experiment [5] is described as follows: Primary qHTS for Huh7 cytotoxicity: counterscreen for inhibitors of MERS-S pseudotyped particle cell entry (AID 1479147). To be noted: outcome: dose series up to 57.1 µM unless noted.
The nature of experiment [6]: Primary qHTS for inhibitors of MERS-S pseudo-typed particle cell entry (AID 1479149). Further: nearly all actives have a fitted effect of over 60% in size. Further: potency means the concentration at half of the fitted maximal effect.
Experiment [7] can be described thus: Primary qHTS for Vero E6 cytotoxicity: counterscreen for inhibitors of SARS-S pseudo-typed particle cell entry (AID 1479150). As to conditions: outcome: dose series up to 57.1 µM unless noted.
Experiment [8] is described as follows: Cytotoxicity counterscreen for inhibitors of SARS-CoV-2 cell entry (AID 1645845). Further: nearly all actives have a fitted effect of over 50% in size. The essentials:
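ATP-content luminescence (ATPLite 1step, 15 min RT) read after 48 h compound exposure of Expi293F cells stably expressing human ACE2; normalized to cells-only wells and media-only wells.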
(A counterscreen serves to expose hits that act by an unwanted route or on another target.)

Experiment [9] is described as follows: Inducers of the Endoplasmic Reticulum Stress Response (ERSR) in human glioma: Validation (AID 504836; active means well fitted curve in the direction sought with a large enough effect; further: 0% is about no effect). A digest of the protocol:
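ERSR induction read as luciferase luminescence (Bright-Glo, 10 min at room temperature) in stably transfected human U87-MG glioma cells exposed to compounds for 16 h, using GRP78 as sensor.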

A short description of experiment [10]: Primary qHTS for inhibitors of SARS-S pseudo-typed particle cell entry (AID 1479145). Further: nearly all actives have a fitted effect of over 45% in size.
A short description of experiment [11]: Primary qHTS to identify inhibitors of SARS-CoV-2 cell entry (AID 1645846). Further: nearly all actives have a fitted effect of over 45% in size. To be noted: activity change, negative = inhibition: at 57.1 µM (top of the series) unless noted. The essentials: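 Inhibition of spike-mediated entry was scored in human ACE2-transfected Expi293F cells. Particles were MLV-pseudotyped with Wuhan-Hu-1 S carrying a 19-aa C-terminal deletion; signal was luciferase after two days, scaled between spike PP and fusion-protein-free PP.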

Experiment [12] is described as follows: Validation screen for inhibitors of Lassa infection (AID 463096). Further: on the % scale 0 is the no-effect control and ±100 the full control effect.
Experiment [13] in a line: Confirmatory qHTS to identify inhibitors of SARS-CoV-2 cell entry (AID 1645844). Further: potency means the concentration at half of the fitted maximal effect; nearly all actives have a fitted effect of over 45% in size. A digest of the protocol: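 Luminescence entry read-out after 48 h: spike-pseudotyped MLV particles (Wuhan-Hu-1, 19-aa C-terminal truncation) added to compound-pretreated (1 h) HEK293-ACE2 cells; Data were normalised to bald PP and spike PP wells.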
Experiment [14] can be described thus: VSVG counterscreen qHTS to identify inhibitors of SARS-CoV-2 cell entry (AID 1645847). Further: potency means the concentration at half of the fitted maximal effect; nearly all actives have a fitted effect of over 65% in size. A digest of the protocol: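 Luminescence from a luciferase reporter, normalised to bald particle and VSV-G pseudotyped particle wells, is the read-out. Cells are HEK293 expressing human ACE2, exposed to compound 1 h before a 48 h particle infection at 37 °C.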

Nucleoprotein (Lymphocytic choriomeningitis virus (strain Armstrong)), sequence (P09992 whole entry, looked up): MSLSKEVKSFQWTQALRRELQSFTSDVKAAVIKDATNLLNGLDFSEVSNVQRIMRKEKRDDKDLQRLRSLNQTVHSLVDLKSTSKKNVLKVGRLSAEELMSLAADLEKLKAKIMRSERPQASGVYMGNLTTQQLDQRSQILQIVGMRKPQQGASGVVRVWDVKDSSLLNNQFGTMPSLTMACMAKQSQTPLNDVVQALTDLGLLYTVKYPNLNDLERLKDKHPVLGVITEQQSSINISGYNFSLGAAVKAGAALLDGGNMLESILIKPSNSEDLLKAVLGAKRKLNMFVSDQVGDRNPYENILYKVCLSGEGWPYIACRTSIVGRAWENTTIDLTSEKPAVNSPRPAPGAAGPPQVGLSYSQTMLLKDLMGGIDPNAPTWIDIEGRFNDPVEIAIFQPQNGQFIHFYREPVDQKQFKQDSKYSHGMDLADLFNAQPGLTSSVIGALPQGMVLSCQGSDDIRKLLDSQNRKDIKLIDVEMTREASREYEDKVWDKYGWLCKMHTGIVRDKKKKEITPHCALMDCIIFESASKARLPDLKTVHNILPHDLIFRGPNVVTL

With `CO[C@@H]1[C@H](OC(=O)/C=C/C=C/C=C/C=C/C(=O)O)CC[C@]2(CO2)[C@H]1[C@@]1(C)O[C@@H]1CC=C(C)C`, the Potency result in experiment [1], in [2], in experiment [3], in experiment [4], in experiment [6] and in experiment [8] was “inactive” each time. Also, the compound was called inactive in experiment [5] and in experiment [7].

Consider `CO/N=C(\C(=O)N[C@@H]1C(=O)N2C(C(=O)O)=C(COC(C)=O)CS[C@H]12)c1csc(N)n1`, for which the result in experiment [9], in experiment [5] and in experiment [7] was inactive. Further, the Potency entry in experiment [1], in experiment [2], in experiment [3], in [4], in experiment [10] and in experiment [6] was “inactive” in each case. Further, the Potency result in [8] and in experiment [11] was “inactive” each time.

Regarding `CCC(NC(C)C)C(O)c1ccc(O)c(O)c1` (configuration not stated), the Potency entry in experiment [12], in experiment [1], in experiment [2], in [3], in experiment [4] and in experiment [10] was “inactive” each time. Besides, the Potency result in experiment [6] and in [8] was “inactive” in each case. Moreover, the result in experiment [9], in [5] and in experiment [7] was inactive. Further, in [11], the activity change, negative = inhibition was -5.57%.

On to `CCCCCCCCCCCCCCCC(=O)O[C@@H]1CC(C)=C(/C=C/C(C)=C/C=C/C(C)=C/C=C/C=C(C)/C=C/C=C(C)/C=C/C2=C(C)C[C@@H](OC(=O)CCCCCCCCCCCCCCC)CC2(C)C)C(C)(C)C1`, for which the Potency entry in experiment [1], in [2], in experiment [3], in [4], in experiment [6] and in experiment [8] was “inactive” in each case. Further, the result in experiment [5] and in [7] was inactive.

For the compound `COc1ccc(CC2c3cc(OC)c(OC)cc3CC[N+]2(C)CCC(=O)OCCCCCOC(=O)CC[N+]2(C)CCc3cc(OC)c(OC)cc3C2Cc2ccc(OC)c(OC)c2)cc1OC` (configuration not stated), the activity change, negative = inhibition in experiment [1] is -1.71% [at 11.5 µM] (inactive); in [4] it was -0.768% [at 11.5 µM] (inactive); in [11], -27% and -4%. Further, the activity change, negative = reduced viability in [2] is -21.5% [at 11.5 µM] (inactive). For the same compound, in [3], the activity change, negative = lower viability was 2.32% [at 11.5 µM] (inactive). In addition, the Potency entry in experiment [10], in experiment [6] and in experiment [8] was “inactive” throughout. Also, the call in experiment [5] was inactive.

On to `COc1c(OCCCN2CCOCC2)ccc2c3n(c(=NC(=O)c4cnc(N)nc4)nc12)CCN3`, for which the Potency in [1] was 1500 nM (active); in experiment [2] it was 298 nM (active); in experiment [3] it was 1060 nM (active); in [4], 2980 nM (active); in experiment [6], 3550 nM (active); in experiment [13], 312 nM (active). The Potency in experiment [14] was 2780 nM (active). The activity change, negative = cytotoxicity in experiment [5] is 3.49% [at 11.4 µM] (inactive); in experiment [7], -14.8% [at 11.4 µM] (inactive).

`CCCNS(=O)(=O)Nc1ncnc(OCCOc2ncc(Br)cn2)c1-c1ccc(Br)cc1`: the Potency entry in experiment [1], in [2], in experiment [3], in experiment [4] and in experiment [6] was “inactive” throughout. The call in experiment [5] and in [7] was inactive.

As for `Nc1cccc2c1C(=O)N(C1CCC(=O)NC1=O)C2=O` (configuration not stated), the Potency entry in experiment [1], in [2], in [3], in experiment [4], in experiment [6] and in [8] was “inactive” in each case. In addition, the call in [5] and in experiment [7] was inactive. For the same compound, the activity change, negative = inhibition in experiment [11] was -12.7%.

In the case of `COc1ccc(-n2nc(C(N)=O)c3c2C(=O)N(c2ccc(N4CCCCC4=O)cc2)CC3)cc1`, the Potency result in experiment [1], in experiment [2], in experiment [3], in experiment [4], in [6] and in experiment [8] was “inactive” throughout. Besides, the Potency entry in [11] was “inactive”. Also, the compound was classed as inactive in experiment [5] and in experiment [7].
